# NPC1 prom act = qHTS Assay for NPC1 Promoter Activators. Huh7 NPC1 promoter luciferase reporter, 24 h. actives 2.4% (n = 320,000). Potency, µM (highest dose often 9.22 µM), inactives show at the top dose activation, most hits filed as activators; note: % of control where 0% means no effect; nearly all actives have a fitted effect of over 60% in size
#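 Luminescence read-out of NPC1 promoter-driven luciferase in stably transfected Huh7 cells; compounds delivered in DMSO and left 24 h at 37C, 5% CO2, qHTS titration format.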
# ELG1 genotox = qHTS screen for small molecules that induce genotoxicity in human embryonic kidney (HEK293T) cells expressing luciferase-tagged ELG1. HEK293T ELG1-luciferase reporter, luminescence, 16 h. Potency, µM (top dose mostly 46 µM), inactives show at the top dose activity change, positive = activation, hits mostly activators. actives 1.3% (n = 330,000). AID 504466, 2011; note: % of control where 0% means no effect; nearly all actives have a fitted effect of over 60% in size
#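 ELG1-luciferase HEK293T cells, 2,000/well; compound pinned in; 16 hr, 37 °C, 5% CO2; ONE-Glo, 30 min RT; luminescence on CCD imager.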
# SMN2 splice up = qHTS Assay for Enhancers of SMN2 Splice Variant Expression | HEK293 SMN2-luciferase splicing reporter, luminescence, 30-36 h | Potency, µM (top dose mostly 46.1 µM), for the others: at the highest dose activity change, positive = activation, usual class: activators | actives 2.8% (n = 210,000); note: % of control where 0% means no effect; nearly all actives have a fitted effect of over 55% in size
#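 qHTS luciferase splicing reporter: luminescence rises when SMN2 exon 7 is included in transfected HEK293 cells. Compound exposure lasted 30-36 h at 37C, with 4.5 mM final sodium butyrate as control, followed by a ONE-Glo read.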
# ELG1 DNA repair = qHTS screen for small molecules that inhibit ELG1-dependent DNA repair in human embryonic kidney (HEK293T) cells expressing luciferase-tagged ELG1; Potency, µM (highest dose often 46.1 µM), inactives show at the top dose activity change, negative = inhibition, actives largely listed as inhibitors; HEK293T ELG1-luciferase reporter, luminescence, 16 h; DNA damage induced by 5-fluorouridine; actives 2.3% (n = 330,000); note: % is set by controls: 0 for no effect and ±100 for the full control effect; nearly all actives have a fitted effect of over 55% in size
#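 Quantitative HTS, concentration-response format. 2,000 cells/well co-treated with 5-fluorouridine and compound, 16 hr in 5% CO2 at 37 °C; ONE-Glo luminescence read after 30 min.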
# Rab9 prom act = qHTS Assay for Rab9 Promoter Activators; Huh7 Rab9 promoter-luciferase reporter, luminescence, 24 h; Potency, µM (titrated, usually from 9.22 µM), for inactives: at the top dose activation, negative = inhibition, most hits filed as activators; actives 2.8% (n = 320,000); AID 485297, 2010; note: % of control where 0% means no effect; nearly all actives have a fitted effect of over 60% in size
#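 Huh7 reporter line, Rab9 promoter upstream of luciferase. Compound exposure 24 h at 37 °C in reduced-serum medium with 10% FBS. Read-out: luminescence.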
# FLuc modulator = qHTS profiling assay for firefly luciferase inhibitor/activator using purifed enzyme and Km concentrations of substrates (counterscreen for miR-21 project). Potency, µM (titrated, usually from 57.5 µM), for inactives: top-dose activity change, negative = inhibition, most hits filed as inhibitors. actives 6.9% (n = 360,000). Luciferin 4-monooxygenase (Photinus pyralis), P08659. purified FLuc, Km substrates, luminescence inhibition;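 note: plate controls were vehicle for no effect and reference inhibitor for full effect; nearly all actives have a fitted effect of over 55% in size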
# Target sequence (P08659 whole entry, looked up): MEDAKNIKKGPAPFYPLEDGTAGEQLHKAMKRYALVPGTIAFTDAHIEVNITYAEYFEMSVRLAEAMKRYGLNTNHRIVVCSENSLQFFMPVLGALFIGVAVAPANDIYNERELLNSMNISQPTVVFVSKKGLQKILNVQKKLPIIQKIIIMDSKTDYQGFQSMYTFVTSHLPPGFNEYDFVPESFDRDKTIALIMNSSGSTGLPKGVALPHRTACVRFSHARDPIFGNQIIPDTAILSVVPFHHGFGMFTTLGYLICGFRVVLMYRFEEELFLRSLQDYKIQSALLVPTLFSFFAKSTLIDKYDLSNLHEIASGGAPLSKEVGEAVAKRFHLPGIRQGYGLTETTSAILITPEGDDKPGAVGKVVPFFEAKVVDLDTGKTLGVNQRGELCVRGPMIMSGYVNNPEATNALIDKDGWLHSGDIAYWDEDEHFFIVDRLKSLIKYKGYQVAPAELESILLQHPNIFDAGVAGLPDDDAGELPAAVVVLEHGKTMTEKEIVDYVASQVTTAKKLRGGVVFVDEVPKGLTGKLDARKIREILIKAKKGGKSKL
#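 Biochemical qHTS of compounds, final roughly 60 µM downward over six points, against 10 nM purified firefly luciferase using Km concentrations of substrates (10 uM D-luciferin, 10 uM ATP) in Tris acetate pH 7.5 buffer; luminescence output.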
# Active calls of the source: *; u = inconclusive; x = no result given; [ ] = another dose, or the depositor's remark. Rows were chosen to be rich in hits. Some 9.2% of all compounds tested hit in one or more screens of this group. Calls come from the whole dose curve; as a rule, active = well fitted curve in the direction sought with a large enough effect; inconclusive = small, poorly fitted or top-dose-only effect, or another doubt; inactive = no such curve, though single readings can be large; an effect the other way counts as inactive or inconclusive. Potency is the fitted concentration of half-maximal effect.
SMILES,NPC1 prom act,ELG1 genotox,SMN2 splice up,ELG1 DNA repair,Rab9 prom act,FLuc modulator
O=C1/C(=C\c2ccccc2)C[C@@]2(O)[C@H]3Cc4ccc(O)c5c4[C@@]2(CCN3CC2CC2)[C@H]1O5,x,x,-63%,x,x,x
CCc1ccc2nc(N3CCC(C(=O)N4CCC5(CC4)OCCO5)CC3)sc2c1,0%,u,-83%,u,12%,9.5µM*
COc1cccc(NP(=O)(Oc2ccc(Cl)cc2)Oc2ccc(Cl)cc2)c1,-1%,-7%,-27%,21µM*,-4%,-2%
S=C=Nc1cccc2ccccc12,x,x,2%,x,x,x
Cc1cc(C(=O)CS(=O)(=O)c2ccc(F)cc2)cc(C)c1OC(=O)N(C)C,4µM*,u,6%,u,2.8µM*,11µM*
Nc1ccc2cc(Br)ccc2c1,5%,10%,-27%,5%,5%,-19%
c1cc(OCC2CO2)cc(OCC2CO2)c1 (configuration not stated),x,x,-57%,x,x,x
CCC1=C(C[C@H]2NCCc3cc(OC)c(OC)cc32)C[C@H]2c3ccccc3CCN2C1,x,x,-4%[9.22 µM],x,x,x
COc1cc(CN=C(C)c2c(O)n(C3CCCCC3)c(=O)[nH]c2=O)cc(OC)c1,-3%,-9%,x,u,-4%,0%
CN(C(=O)Oc1ccc(F)cc1)c1ccccc1,0%,0%,x,18%,1%,3%
CC1CC(C)CN(S(=O)(=O)c2ccc3c(c2)oc(=O)n3CC(=O)NCc2cccnc2)C1 (configuration not stated),-3%,-8%,x,3.7µM*,-4%,-2%
CCN(CC)c1ccc(C=C2C(=O)N(C)C(=S)N(C)C2=O)o1,14%,u,u,u,u,u
COc1ccc2c3c([nH]c2c1)C(C)=NCC3,1%,-9%,-5%,9.2µM*,-3%,8%
CN1C(=O)c2ccccc2Sc2ccc(C(=O)N3CCC4(CC3)OCCO4)cc21,0%,6%,-19%,9%,-1%,1%
O=C(O)c1ccccc1Nc1cccc(C(F)(F)F)c1,1%,0%,-25%,-3%,-11%,15µM*
CCOc1ccccc1-n1c(O)c(C=Nc2ccc(N(CC)CC)cc2)c(=O)[nH]c1=O,9%,14%,-5%,28%,-5%,19µM*
Cn1nnc2cc(NC(=O)Nc3cccc(Cl)c3)ccc21,2µM*,u,x,u,1.4µM*,u
CCOP(=O)(OCC)c1nc(-c2cccc3ccccc23)oc1N1CCCCC1,-2%,-5%,-14%,23µM*,-2%,-9%
O=[As](O)(O)c1ccc(N=Nc2ccc(O)cc2)cc1,0%,2%,-1%[9.22 µM],2%,-2%,13µM*
CCOc1ccc(N(C(C)C(=O)Nc2cc(Cl)ccc2OC)S(C)(=O)=O)cc1 (configuration not stated),x,x,-47%,x,x,6%
O=P(Nc1ccccc1)(Nc1ccccc1)Oc1ccc(Cl)cc1,0%,-8%,28%,u,2%,-1%
Cc1ccc(CSc2ncccc2C(=O)O)cc1,-1%,u,u,u,1%,17µM*
C#CCO,x,x,-4%,x,x,x
O=C1NC(=O)N(c2cccc(Cl)c2)C(=O)/C1=C\c1ccc(Sc2nc3ccccc3[nH]2)o1,-2%,0%,7%,21%,-1%,24µM*
Cc1ccc(OCC(=O)N2CCN(Cc3ccc([N+](=O)[O-])cc3)CC2)cc1,-5%,-3%,x,21µM*,-14%,-3%
SMILES,NPC1 prom act,ELG1 genotox,SMN2 splice up,ELG1 DNA repair,Rab9 prom act,FLuc modulator
COc1ccc(/C=C2\C(=O)NC(=O)N(Cc3ccccc3)C2=O)c(OC)c1OC,3%,6%,7%,22%,0%,-20%
Cc1nc(Cl)sc1C(=O)Nc1ccc2ccccc2c1,14%,u,13µM*,u,u,7.6µM*
CCn1c(O)c(N=Nc2cccc(S(=O)(=O)N3CCOCC3)c2)c(=O)n(CC)c1=S,0%,-5%,x,18µM*,-1%,-1%
COc1ccccc1NS(=O)(=O)c1cc(NC(=O)c2ccc(Cl)nc2)ccc1N1CCCC1,x,-5%,x,16µM*,x,x
Cc1ccc(Cn2cc(C=O)c(-c3ccc(C)cc3)n2)cc1,25%,u,u,u,u,17µM*
COc1ccc(CCn2c(O)c(C=Nc3ccccc3F)c(=O)[nH]c2=O)cc1OC,-5%,-1%,x,3%,-1%,1%
O=Cc1ccc(Cl)cc1Cl,x,x,-5%,x,x,x
COc1cc(/C=C2/C(=O)NC(=O)N(c3ccccc3)C2=O)ccc1O,-2%,1%,-11%,-9%,-2%,u
C=C(C)C#N,x,x,4%,x,x,x
NNCc1cccc(O)c1,-1%,6%,-1%,0%,-1%,2.7µM*
CC[C@@H](CO)Nc1nc(NCc2ccccc2)c2ncn(C(C)C)c2n1,-28%[46.1 µM],x,x,x,-39%[46.1 µM],x
Cc1ccc(NC(=[OH+])c2cc3ccccc3cc2O)c(C)c1.Cc1ccc(NC(=[OH+])c2cc3ccccc3cc2O)c(C)c1.[Ni],x,x,23%[9.22 µM],x,x,x
C[C@H]1CCCC(=O)CCC/C=C/c2cc(O)cc(O)c2C(=O)O1,-1%,-20%,-58%,21µM*,-3%,7%
CC1N(C)c2cc(NC(=O)c3ccco3)c(P(=O)(Nc3ccc([N+](=O)[O-])cc3)N3CCOCC3)cc2C1(C)C (configuration not stated),1%,-13%,-29%,18µM*,-26%,6%
CC(=O)OC[C@]12C[C@H](OC(=O)CC(C)C)C(C)=C[C@H]1O[C@H]1[C@H](O)[C@@H](OC(C)=O)[C@@]2(C)[C@]12CO2,x,x,-80%,x,x,x
C/C(=N\NC(=S)Nc1ccccc1)c1c(O)n(C)c(=O)n(C)c1=O,6%,7%,28%,u,-2%,12µM*
O=C(Nc1ccc([As](=O)(O)O)cc1)Nc1cccc(Cl)c1Cl,x,x,-3%[9.22 µM],x,x,x
CN(C)CS/C(N)=N/[C@H](O)C(Cl)(Cl)Cl,x,x,11%[9.22 µM],x,x,x
C/C(=C\C(=O)c1ccc(Br)cc1)NCc1ccccc1,1%,u,-4%,u,18%,24µM*
CN(C(=O)Oc1ccc(C(C)(C)C)cc1)c1ccccc1,20%,u,12%,u,u,24µM*

# Assay outcomes: PubChem, National Center for Advancing Translational Sciences (NCATS)
